# PMC11062922 (Nature Chemical Biology, 2023)
# Where two headings read alike, the source gives them in different places.
# Experiments:
# [1] = system: SLK; conditions: read-out: apparent Kd, n = 1
# [2] = system: STK10; conditions: read-out: apparent Kd, n = 1
substance,measurement,setting,value
Lestaurtinib,potency estimated from few doses,"[1]; compound concentrations:100 nM and 1000 nM (sheet 'Lestaurtinib' of Supplementary Table 1),run:Lestaurtinib_02601_R1,Plate:MR018",1760 nM
same,potency estimated from few doses,"[1]; compound concentrations:100 nM and 1000 nM (sheet 'Lestaurtinib' of Supplementary Table 1),run:Lestaurtinib_02601_R3,Plate:MR018",1400 nM
same,potency estimated from few doses,"[1]; compound concentrations:100 nM and 1000 nM (sheet 'Lestaurtinib' of Supplementary Table 1),run:Lestaurtinib_02606_R2,Plate:MR019",1320 nM
same,potency estimated from few doses,"[1]; compound concentrations:100 nM and 1000 nM (sheet 'Lestaurtinib' of Supplementary Table 1),run:Lestaurtinib_02624_R1,Plate:MR020",1810 nM
same,potency estimated from few doses,"[1]; compound concentrations:100 nM and 1000 nM (sheet 'Lestaurtinib' of Supplementary Table 1),run:Lestaurtinib_02624_R2,Plate:MR020",1130 nM
same,potency estimated from few doses,"[1]; compound concentrations:100 nM and 1000 nM (sheet 'Lestaurtinib' of Supplementary Table 1),run:Lestaurtinib_02741_R3,Plate:MR023",1440 nM
same,potency estimated from few doses,"[1]; compound concentrations:100 nM and 1000 nM (sheet 'Lestaurtinib' of Supplementary Table 1),run:Lestaurtinib_02748_R2,Plate:MR024",1330 nM
same,potency estimated from few doses,"[1]; compound concentrations:100 nM and 1000 nM (sheet 'Lestaurtinib' of Supplementary Table 1),run:Lestaurtinib_02752_R3,Plate:MR025",1330 nM
same,potency estimated from few doses,"[1]; compound concentrations:100 nM and 1000 nM (sheet 'Lestaurtinib' of Supplementary Table 1),run:Lestaurtinib_02765_R1,Plate:MR026",1320 nM
same,potency estimated from few doses,"[1]; compound concentrations:100 nM and 1000 nM (sheet 'Lestaurtinib' of Supplementary Table 1),run:Lestaurtinib_02765_R2,Plate:MR026",1130 nM
same,potency estimated from few doses,"[1]; compound concentrations:100 nM and 1000 nM (sheet 'Lestaurtinib' of Supplementary Table 1),run:Lestaurtinib_02766_R2,Plate:MR027",1150 nM
same,potency estimated from few doses,"[1]; compound concentrations:100 nM and 1000 nM (sheet 'Lestaurtinib' of Supplementary Table 1),run:Lestaurtinib_02768_R1,Plate:MR028",1300 nM
same,potency estimated from few doses,"[1]; compound concentrations:100 nM and 1000 nM (sheet 'Lestaurtinib' of Supplementary Table 1),run:Lestaurtinib_02768_R2,Plate:MR028",1400 nM
same,potency estimated from few doses,"[1]; compound concentrations:100 nM and 1000 nM (sheet 'Lestaurtinib' of Supplementary Table 1),run:Lestaurtinib_02795_R1,Plate:MR022",1610 nM
same,potency estimated from few doses,"[1]; compound concentrations:100 nM and 1000 nM (sheet 'Lestaurtinib' of Supplementary Table 1),run:Lestaurtinib_02795_R2,Plate:MR022",1360 nM
same,potency estimated from few doses,"[1]; compound concentrations:100 nM and 1000 nM (sheet 'Lestaurtinib' of Supplementary Table 1),run:Lestaurtinib_02795_R3,Plate:MR022",1530 nM
same,potency estimated from few doses,"[1]; compound concentrations:100 nM and 1000 nM (sheet 'Lestaurtinib' of Supplementary Table 1),run:Lestaurtinib_02802_R1,Plate:MR029",1150 nM
same,potency estimated from few doses,"[1]; compound concentrations:100 nM and 1000 nM (sheet 'Lestaurtinib' of Supplementary Table 1),run:Lestaurtinib_02802_R2,Plate:MR029",964 nM
same,potency estimated from few doses,"[1]; compound concentrations:100 nM and 1000 nM (sheet 'Lestaurtinib' of Supplementary Table 1),run:Lestaurtinib_02802_R3,Plate:MR029",1350 nM
same,potency estimated from few doses,"[1]; compound concentrations:100 nM and 1000 nM (sheet 'Lestaurtinib' of Supplementary Table 1),run:Lestaurtinib_03172_R2,Plate:MR031",1460 nM
same,potency estimated from few doses,"[1]; compound concentrations:100 nM and 1000 nM (sheet 'Lestaurtinib' of Supplementary Table 1),run:Lestaurtinib_03172_R3,Plate:MR031",914 nM
same,potency estimated from few doses,"[1]; compound concentrations:100 nM and 1000 nM (sheet 'Lestaurtinib' of Supplementary Table 1),run:Lestaurtinib_03252_R1,Plate:MR032",1350 nM
same,potency estimated from few doses,"[1]; compound concentrations:100 nM and 1000 nM (sheet 'Lestaurtinib' of Supplementary Table 1),run:Lestaurtinib_03252_R2,Plate:MR032",1400 nM
same,potency estimated from few doses,"[1]; compound concentrations:100 nM and 1000 nM (sheet 'Lestaurtinib' of Supplementary Table 1),run:Lestaurtinib_03260_R1,Plate:MR033",1930 nM
same,potency estimated from few doses,"[1]; compound concentrations:100 nM and 1000 nM (sheet 'Lestaurtinib' of Supplementary Table 1),run:Lestaurtinib_03260_R2,Plate:MR033",1930 nM
same,potency estimated from few doses,"[1]; compound concentrations:100 nM and 1000 nM (sheet 'Lestaurtinib' of Supplementary Table 1),run:Lestaurtinib_03260_R3,Plate:MR033",1310 nM
same,potency estimated from few doses,"[2]; compound concentrations:100 nM and 1000 nM (sheet 'Lestaurtinib' of Supplementary Table 1),run:Lestaurtinib_02339_R1,Plate:MR001",179 nM
same,potency estimated from few doses,"[2]; compound concentrations:100 nM and 1000 nM (sheet 'Lestaurtinib' of Supplementary Table 1),run:Lestaurtinib_02339_R2,Plate:MR001",158 nM
same,potency estimated from few doses,"[2]; compound concentrations:100 nM and 1000 nM (sheet 'Lestaurtinib' of Supplementary Table 1),run:Lestaurtinib_02339_R3,Plate:MR001",80.5 nM
same,potency estimated from few doses,"[2]; compound concentrations:100 nM and 1000 nM (sheet 'Lestaurtinib' of Supplementary Table 1),run:Lestaurtinib_02364_R2,Plate:MR002",140 nM
same,potency estimated from few doses,"[2]; compound concentrations:100 nM and 1000 nM (sheet 'Lestaurtinib' of Supplementary Table 1),run:Lestaurtinib_02364_R3,Plate:MR002",142 nM
same,potency estimated from few doses,"[2]; compound concentrations:100 nM and 1000 nM (sheet 'Lestaurtinib' of Supplementary Table 1),run:Lestaurtinib_02367_R3,Plate:MR003",144 nM
same,potency estimated from few doses,"[2]; compound concentrations:100 nM and 1000 nM (sheet 'Lestaurtinib' of Supplementary Table 1),run:Lestaurtinib_02407_R1,Plate:MR005",113 nM
same,potency estimated from few doses,"[2]; compound concentrations:100 nM and 1000 nM (sheet 'Lestaurtinib' of Supplementary Table 1),run:Lestaurtinib_02422_R1,Plate:MR006",162 nM
same,potency estimated from few doses,"[2]; compound concentrations:100 nM and 1000 nM (sheet 'Lestaurtinib' of Supplementary Table 1),run:Lestaurtinib_02422_R2,Plate:MR006",47 nM
same,potency estimated from few doses,"[2]; compound concentrations:100 nM and 1000 nM (sheet 'Lestaurtinib' of Supplementary Table 1),run:Lestaurtinib_02437_R1,Plate:MR007",142 nM
same,potency estimated from few doses,"[2]; compound concentrations:100 nM and 1000 nM (sheet 'Lestaurtinib' of Supplementary Table 1),run:Lestaurtinib_02437_R3,Plate:MR007",18.2 nM
same,potency estimated from few doses,"[2]; compound concentrations:100 nM and 1000 nM (sheet 'Lestaurtinib' of Supplementary Table 1),run:Lestaurtinib_02438_R2,Plate:MR008",137 nM
same,potency estimated from few doses,"[2]; compound concentrations:100 nM and 1000 nM (sheet 'Lestaurtinib' of Supplementary Table 1),run:Lestaurtinib_02443_R1,Plate:MR009",141 nM
same,potency estimated from few doses,"[2]; compound concentrations:100 nM and 1000 nM (sheet 'Lestaurtinib' of Supplementary Table 1),run:Lestaurtinib_02443_R3,Plate:MR009",154 nM
same,potency estimated from few doses,"[2]; compound concentrations:100 nM and 1000 nM (sheet 'Lestaurtinib' of Supplementary Table 1),run:Lestaurtinib_02473_R2,Plate:MR010",140 nM
same,potency estimated from few doses,"[2]; compound concentrations:100 nM and 1000 nM (sheet 'Lestaurtinib' of Supplementary Table 1),run:Lestaurtinib_02482_R1,Plate:MR011",131 nM
same,potency estimated from few doses,"[2]; compound concentrations:100 nM and 1000 nM (sheet 'Lestaurtinib' of Supplementary Table 1),run:Lestaurtinib_02482_R2,Plate:MR011",157 nM
